Assay outcomes as filed in PubChem.
In the library only some 8.8% were active in any assay of this set; here they are far more common.
HT1080-NT tox = kills 2HG-producing HT-1080-NT fibrosarcoma cells | HT-1080-NT fibrosarcoma viability, CellTiter-Glo ATP luminescence, 48 h | hit rate 1.6% among 360,000 | Potency, µM (series often up to 46.1 µM), inactives show at the top dose activity, negative = less viability, actives largely listed as cytotoxic;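 note: NT is the 2HG producing partner of a matched IDH1 knockdown line; potency is the fitted concentration of half-maximal effect; 0% = DMSO-treated cells and -100% = media-only wells without cells; nearly all actives have a fitted effect of over 55% in size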
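Toxicity toward the 2HG-producing NT line was scored as %Activity, normalised to DMSO and no-cell wells, from CellTiter-Glo luminescence after 48 hours' treatment.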
HT1080 IDH1KD tx = kills HT-1080 cells with IDH1 knockdown | HT-1080 IDH1 knockdown viability, ATP luminescence, 48 h | Potency, µM (top dose mostly 46.1 µM), inactives show at the highest dose activity, negative = toxicity, actives largely listed as cytotoxic | hit rate 2% among 360,000;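 note: potency is the fitted concentration of half-maximal effect; 0% = DMSO wells and -100% = cell-free medium wells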
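After a 2 h attachment period, IDH1KD HT-1080 cells took pin-transferred compound for 48 h at 37 °C; ATP-based luminescence after 10 min room-temperature reagent incubation reported viability.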
KB-3-1 cytotox = kills parental KB-3-1 adenocarcinoma cells; Potency, µM (series often up to 46.1 µM), hits mostly cytotoxic; KB-3-1 viability, CellTiter-Glo ATP luminescence, 72 h; AID 1347075; hit rate 1.4% among 400,000; note: potency is the fitted concentration of half-maximal effect; nearly all actives have a fitted effect of over 60% in size
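Multi-concentration cytotoxicity screen in KB-3-1 cells grown in DMEM lacking phenol red with 10% FBS. After 72 h at 37 °C with compound, ATP-dependent luminescence was recorded.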
IL-1B inflam inh = inflammasome signaling inhibition, IL-1 beta readout; THP-1 LPS/ATP IL-1B secretion, AlphaLISA, 16 h; stronger effect = lower value; activity change, % at 57.5 µM; hit rate 4.7% among 360,000; AID 743279; in the data active = activity change below about -50%; inconclusive = mostly about -30% to -49%
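Secreted IL-1B measured by AlphaLISA bead assay after 16 h compound exposure of THP-1 cells; compounds (final up to 57.5 uM) added 1 h before LPS (250 ng/mL) and ATP (1.25 mM) stimulation; lower signal means less secretion.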
KB-V1 MDR tox = KB-V1 MDR subline cytotoxicity; KB-V1 MDR cells viability, CellTiter-Glo, 72 h; Potency, µM (top dose mostly 46.1 µM), actives largely listed as cytotoxic; hit rate 3.4% among 400,000; AID 1347076; note: potency is the fitted concentration of half-maximal effect; nearly all actives have a fitted effect of over 60% in size
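In this primary screen, KB-V1 cells overexpressing P-gp are incubated with library compounds (lowest to highest concentration) for 72 h at 37 degrees C before a luminescent ATP viability read.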
* = called active by the depositor; i = inactive; ? = inconclusive; . = no result given; ! = not active in a repeat; [ ] = dose if it differs, or a comment. Unless noted, calls come from the whole dose curve; as a rule, active = well fitted curve in the direction sought with a large enough effect; inconclusive = small, poorly fitted or top-dose-only effect, or another doubt; inactive = no such curve, though single readings can be large; an effect the other way counts as inactive or inconclusive. Unless noted, % is set by controls: 0 for no effect and ±100 for the full control effect.

SMILES	HT1080-NT tox	HT1080 IDH1KD tx	KB-3-1 cytotox	IL-1B inflam inh	KB-V1 MDR tox
O=C(c1cn[nH]c1)N1CCc2c([nH]c3ccccc23)C1c1c(F)cccc1Cl (configuration not stated)	?	-28.0%	i	-52.5*	i
Cc1cc(C)nc(SCC(=O)Nc2ccc(S(=O)(=O)NCCO)cc2)n1	3.8%	-4.8%	i	-6.4	i
CCOC(=O)Cc1csc(NC(=O)CN2CCCCC2)n1	-6.7%	-4.0%	i	-3.6	i
O=C(CCN1C(=O)/C(=C\c2ccccc2)SC1=S)Nc1ccc(C(=O)O)cc1	-24.0%	4.3%	i	29.9	i
Cc1c(Br)c([N+](=O)[O-])nn1CC(=O)Nc1c(C)n(C)n(-c2ccccc2)c1=O	4.4%	6.3%	i	-5.2	i
COc1ccc(S(=O)(=O)N(C(=O)c2ccco2)c2cc3sc(=O)oc3c3ccccc23)cc1	?	?	?	-100.3*	i
Cc1ncsc1C(=O)Nc1nc2c(s1)CCCC2	?	?	16.4µM*	9.5	13µM*
COc1cc(C(=S)N2CCCCC2)ccc1OCC(=O)Nc1ccccc1Cl	?	-7.5%	i	-70.3*	i
O=C(O)c1cccc(NC2=C(Cl)C(=O)c3ccccc3C2=O)c1	?	16.4µM*	?	-65.4*	?
Cc1ccc2nc(SCC(=O)c3ccc(Cl)s3)[nH]c2c1	17.6%	9.3%	i	3.7	13µM*
COc1ccc(C(C)NC(=O)c2ccccc2Cl)cc1OC (configuration not stated)	-3.8%	5.9%	i	-5.8	?
CCO[C@H]1OC(C(=O)N2CCN(Cc3ccc4c(c3)OCO4)CC2)=C[C@@H](c2cn(C(C)=O)c3ccccc23)[C@@H]1CCCO	-4.5%	-4.9%	?	?	i
O=C(CCC(=O)N1CCN(S(=O)(=O)c2ccc3ccccc3c2)CC1)Nc1cc(Cl)cc(Cl)c1	-5.1%	-13.7%	i	-53.1*	i
O=c1c2sc3ccccc3c2n(Cc2ccc(F)cc2)c(=O)n1Cc1ccco1	.	.	i	.	i
O=C(CN1C=NS(=O)(=O)c2ccccc21)Nc1ccccc1F	.	.	i	.	?
CCCCc1nc2ccccc2c(=O)n1NC(=O)c1c(O)c2ccccc2n(C)c1=O	-0.4%	-6.6%	13µM*	-10.1	?
Cc1cccc2c(=O)cc(CSc3ccccc3NC(=O)c3cccc(F)c3)[nH]c12	.	.	i	.	i
CCN(CCCNC(=O)c1cc2c(-c3cccc(OC)c3)nn(C)c2s1)Cc1ccccc1	?	?	i	-84.5*	i
CCCCn1nnnc1C(c1ccccc1OC(F)(F)F)N1CCN(C/C=C/c2ccccc2)CC1 (configuration not stated)	?	?	i	?	?
COc1ccccc1COC(=O)Nc1c(C)nn(C)c1Cl	2.3%	2.9%	i	-1.1	23.1µM*
COc1ccccc1C(CNC(=O)c1ccc(-c2ccccc2Cl)o1)N1CCCC1 (configuration not stated)	?	20.6µM*	?	-56.5*	?
CN1C(=O)N(CC(=O)Nc2ccc3c(c2)OCO3)C(=O)C12CCCCC2	0.1%	-1.8%	i	-16.8	i
Cn1cc(CNCc2ccc(OC(F)(F)F)cc2)c(-c2ccc3c(c2)OCCO3)n1	20.6µM*	-5.9%	i	-24.9	?
Cc1nn(C)c(C(=O)N2CCOCC2)c1Cl	21.3%	14.8%	i	25.8	i
C#CC[N+](C)(C)CC#Cc1ccc(C)cc1	?	?	11.6µM*	?	i
SMILES	HT1080-NT tox	HT1080 IDH1KD tx	KB-3-1 cytotox	IL-1B inflam inh	KB-V1 MDR tox
C[N+]1(CC(=O)c2ccc(I)cc2)CCCc2ccccc21 (configuration not stated)	.	.	?	.	i
O=C(Cn1nnc(-c2ccccc2NC(=O)c2ccccc2)n1)Nc1ccc2c(c1)OCCO2	-26.4%	-13.5%	?	-10.2	i
Cc1ccc(S(=O)(=O)N2CCOCC2)cc1NC(=O)COC(=O)c1cnc(Cl)c(Cl)c1	0.9%	-0.2%	i	-87.2*	i
Cc1cc(C)c(CSc2nnc(C)n3c2cc2occc23)c(C)c1	.	.	i	.	i
COc1cc(NC(=O)c2ccco2)c(C(=O)OCC(=O)c2c[nH]c3ccccc23)cc1OC	-27.7%	-19.7%	i	26.1	i
Cc1nn(Cc2ccc(C(=O)N3N=C(C(F)F)CC3(O)C(F)F)o2)c(C)c1[N+](=O)[O-] (configuration not stated)	-11.9%	-14.9%	i	4.5	?
c1nc(NCc2ccc3c(c2)OCO3)c2[nH]cnc2n1	3.7%	-9.5%	i	.	i
Cc1ccc(Nc2nc(N)c3ccccc3n2)cc1C	-27.4%	?	i	-96.6*	?
O=C(NCc1cccs1)c1ccc(CSc2nc3ccncc3n2Cc2cccc(F)c2)cc1	.	.	i	.	?
CC1(C(=O)NCc2ccccc2Br)CCN1C(=O)C1(c2ccc(Cl)cc2)CC1 (configuration not stated)	3.2%	-0.9%	?	-28.1	?
Nc1ccncc1N	-15.0%	3.3%	20.6µM*	-9.7	?
O=c1cc(CSc2ncn[nH]2)[nH]c2c(Cl)cccc12	.	.	i	.	i
COC(=O)[C@H]1C[C@H](OC(=O)NCc2ccco2)[C@@]2(O)CN(S(=O)(=O)c3ccc(C)cc3)CC2[C@H]1C(=O)OC (some centres not stated)	3.3%	8.7%	i	-64.5*	i
C[C@H](CO)N1C[C@H](C)[C@@H](CN(C)C(=O)Nc2ccc(C(F)(F)F)cc2)Oc2ccc(NC(=O)Cc3ccccc3)cc2C1=O	-0.5%	-1.6%	i	-21.6	i
C=CCn1c(SCc2c(C)noc2C)nc2cc(C(=O)O)ccc2c1=O	6.31µM*	7.08µM*	?	30.6	?
COc1ccc(C(=O)N[C@H](C(=O)NCCCn2nc(C)cc2C)C(C)C)cc1	10.2%	14.2%	i	-4.9	14.6µM*
O=C(CSc1nc2ccccc2[nH]1)Nc1nc(-c2cccc(Br)c2)cs1	10.3%	12.1%	i	13.9	?
COc1ccccc1C/C(N)=N/OC(=O)c1ccc(C)c([N+](=O)[O-])c1	-2.1%[9.24 µM]	10µM*	i	8.8	i
O=C(NC(c1ccc2c(c1)OCO2)c1ccccn1)C1CCN(CCOc2ccccc2)CC1 (configuration not stated)	-3.9%	-1.4%	i	-13.7	i
COc1cc(OC)cc(C(=O)N[C@H](C(=O)OCC(=O)N2CCc3ccccc32)C(C)C)c1	-0.4%	18.7%	i	11.3	i
COc1ccc(C(C)NC(=O)c2ccc([N+](=O)[O-])cc2)cc1OC (configuration not stated)	5.4%	1.5%	i	-7.5	20.6µM*
Cc1cc(Nc2ccccc2Cl)c2ccccc2n1	-10.4%	-4.1%	i	-96.0*	?
